# Screening data (PubChem BioAssay)
# Rab9 prom act: qHTS Assay for Rab9 Promoter Activators | AID 485297, 2010 | Huh7 Rab9 promoter-luciferase reporter, luminescence, 24 h | Potency, µM (doses to about 9.22 µM), for inactives: at the highest dose activation, negative = inhibition, actives largely listed as activators | 320,000 tested, 2.8% active; note: % of control where 0% means no effect; nearly all actives have a fitted effect of over 60% in size
#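 Huh7 cells stably carrying Rab9 promoter–luciferase reporter, plated 1500 cells/well, compound added after 2 h and incubated 24 h at 37 °C; luciferase luminescence then read after 10 min with detection reagent.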
# ELG1 genotoxic: qHTS screen for small molecules that induce genotoxicity in human embryonic kidney (HEK293T) cells expressing luciferase-tagged ELG1; HEK293T ELG1-luciferase reporter, luminescence, 16 h; 330,000 tested, 1.3% active; Potency, µM (titrated, usually from 46 µM), without a hit: top-dose activity change, positive = activation, actives largely listed as activators; note: % of control where 0% means no effect; nearly all actives have a fitted effect of over 60% in size
#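 ELG1-luciferase HEK293T cells, 2,000/well; compound pinned in; 16 hr, 37 °C, 5% CO2; ONE-Glo, 30 min RT; luminescence on CCD imager.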
# SMN2 splice up: qHTS Assay for Enhancers of SMN2 Splice Variant Expression; HEK293 SMN2-luciferase splicing reporter, luminescence, 30-36 h; Potency, µM (doses to about 46.1 µM), for inactives: at the highest dose activity change, positive = activation, usual class: activators; 210,000 tested, 2.8% active; AID 1458, 2008; note: % of control where 0% means no effect; nearly all actives have a fitted effect of over 55% in size
#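 qHTS luciferase splicing reporter: luminescence rises when SMN2 exon 7 is included in transfected HEK293 cells. Compound exposure lasted 30-36 h at 37C, with 4.5 mM final sodium butyrate as control, followed by a ONE-Glo read.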
# NPC1 promoter act: qHTS Assay for NPC1 Promoter Activators | Huh7 NPC1 promoter luciferase reporter, 24 h | Potency, µM (doses to about 9.22 µM), for the others: at the top dose activation, actives largely listed as activators | 320,000 tested, 2.4% active; note: % of control where 0% means no effect; nearly all actives have a fitted effect of over 60% in size
#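 Luminescence from an NPC1 promoter-driven luciferase reporter in stably transfected Huh7 cells was measured after 24 h compound treatment at 37 °C, followed by 10 min ambient incubation with luciferase detection reagent.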
# ELG1 repair inh: qHTS screen for small molecules that inhibit ELG1-dependent DNA repair in human embryonic kidney (HEK293T) cells expressing luciferase-tagged ELG1 | HEK293T ELG1-luciferase reporter, luminescence, 16 h; DNA damage induced by 5-fluorouridine | Potency, µM (highest dose often 46.1 µM), without a hit: top-dose activity change, negative = inhibition, actives largely listed as inhibitors | 330,000 tested, 2.3% active | AID 504467, 2011; note: % is set by controls: 0 for no effect and ±100 for the full control effect; nearly all actives have a fitted effect of over 55% in size
#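 Luminescence from the luciferase reporter, measured 30 min after ONE-Glo reagent at room temperature, was the read-out. Beforehand, 2,000 cells per well were exposed for 16 hr at 37 °C to 5-fluorouridine together with compound or vehicle.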
# FLuc counter: qHTS profiling assay for firefly luciferase inhibitor/activator using purifed enzyme and Km concentrations of substrates (counterscreen for miR-21 project); 360,000 tested, 6.9% active; Potency, µM (top dose mostly 57.5 µM), for the others: at the highest dose activity change, negative = inhibition, most hits filed as inhibitors; purified FLuc, Km substrates, luminescence inhibition;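 note: plate controls were vehicle for no effect and reference inhibitor for full effect; nearly all actives have a fitted effect of over 55% in size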
# Target sequence (P08659 whole entry, looked up): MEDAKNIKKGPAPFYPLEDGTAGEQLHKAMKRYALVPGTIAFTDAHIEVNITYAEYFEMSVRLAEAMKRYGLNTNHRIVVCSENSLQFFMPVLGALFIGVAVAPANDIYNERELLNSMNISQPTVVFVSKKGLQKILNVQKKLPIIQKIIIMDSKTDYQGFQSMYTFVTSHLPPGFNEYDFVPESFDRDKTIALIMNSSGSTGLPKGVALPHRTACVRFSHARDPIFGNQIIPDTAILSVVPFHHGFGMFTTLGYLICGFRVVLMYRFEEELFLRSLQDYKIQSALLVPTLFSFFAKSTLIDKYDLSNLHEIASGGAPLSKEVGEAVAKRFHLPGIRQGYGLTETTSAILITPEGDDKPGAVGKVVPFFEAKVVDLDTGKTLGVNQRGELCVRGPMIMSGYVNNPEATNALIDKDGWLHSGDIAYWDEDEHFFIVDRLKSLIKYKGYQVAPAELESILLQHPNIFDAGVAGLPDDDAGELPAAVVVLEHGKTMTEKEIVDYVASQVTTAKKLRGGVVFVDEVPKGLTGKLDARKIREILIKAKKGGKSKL
#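 Purified P. pyralis luciferase, 10 nM final, with Km-level 10 uM D-luciferin and 10 uM ATP in 50 mM Tris acetate pH 7.5, 10 mM Mg acetate, 0.01% Tween-20, 0.05% BSA; 6-point qHTS titration about 60 µM downward; luminescence read.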
# * = called active by the depositor; u = inconclusive; x = no result given. Only some compounds are listed: those with a hit (about 9.3% of all), similar ones and a draw of the others. Calls come from the whole dose curve; as a rule, active = well fitted curve in the direction sought with a large enough effect; inconclusive = small, poorly fitted or top-dose-only effect, or another doubt; inactive = no such curve, though single readings can be large; an effect the other way counts as inactive or inconclusive. Potency is the fitted concentration of half-maximal effect.
SMILES,Rab9 prom act,ELG1 genotoxic,SMN2 splice up,NPC1 promoter act,ELG1 repair inh,FLuc counter
CS(=O)(=O)c1ccc2nc(NC(=O)c3cccc([N+](=O)[O-])c3)sc2c1,1.3µM*,u,x,1.6µM*,u,1.7µM*
O=C(O)CCc1ccc(S(=O)(=O)NCCc2ccccc2)cc1,-11%,1%,x,2%,9%,-2%
Cn1c(C(=O)NCCN2CCOCC2)cc2sccc21,15%,1%,-18%,2%,14%,3%
CCc1ccc(NS(=O)(=O)c2ccc(NC(=O)N3CCCC3)cc2)cc1,x,x,x,x,x,2%
COc1ccc(OCCn2c(=O)sc3ccccc32)cc1,u,u,u,u,u,19µM*
O=C(CSc1nc2ccccc2[nH]1)c1c[nH]c2ccccc12,20%,7%,13%,11%,u,-11%
O=C(NCc1ccc(Cl)cc1)C(=O)NCC(c1cccnc1)N1CCN(c2ccc(F)cc2)CC1 (centres undefined),-2%,-12%,-80%,-10%,12µM*,-7%
Cn1c2ccccc2c2cc(/C=C(\NC(=O)c3ccccc3)C(=O)O)ccc21,-7%,-4%,x,-3%,-10%,u
COc1ccccc1C(=O)Nc1cccc(OCc2cc(=O)n3ccccc3n2)c1,x,x,x,x,x,7.6µM*
COC(=O)c1ccc(NC(=O)CSc2ccccn2)cc1,13%,u,-14%,2%,0%,u
CCOC(=O)C1C(=O)C=C(c2ccc(C)cc2)CC1c1cccc([N+](=O)[O-])c1 (centres undefined),0%,-6%,x,-4%,u,11µM*
COc1ccc(S(=O)(=O)N2CC(O)CC2C(=O)OCC(=O)Nc2ccc(Cl)cn2)cc1 (centres undefined),0%,-2%,8%,0%,-1%,3%
CC(=O)N1c2ccc(S(=O)(=O)NCC3CCC(C(=O)Nc4cc(C)cc(C)c4)CC3)cc2CC1C (centres undefined),x,x,x,x,x,-3%
Cc1ccc(NC(=O)C2CCN(C(=O)[C@@H]3Cc4ccccc4CN3)CC2)cc1,7%,11%,x,24%,u,u
N#C/C(=C\N1CCOCC1)C(N)=O,-3%,-1%,x,-2%,-10%,6%
O=C(Nc1ccc(CN2CCOCC2)cc1)c1ccc(F)cc1,u,u,x,u,u,21µM*
COc1ccc2c(c1)c(CC(=O)Nc1ccc(C)cc1)c(C)n2C(=O)c1ccc(Cl)cc1,-4%,-5%,-3%,1%,u,-1%
C/C=C\C=C/C(=O)Nc1cccc(C2=NOC3(C2)C[C@H](C(N)=O)N(C(=O)CC)C3)c1 (some centres undefined),3%,0%,x,1%,15%,19µM*
CCOC(=O)CSc1nc2cccnc2n1C,-13%,0%,8%,1%,-4%,-2%
CC(=O)c1ccc(NC(=O)c2cccc(NC(=O)c3ccccc3)c2)cc1,29%,10%,x,16%,u,u
Nc1c(O)ccc2c1C(=O)c1ccccc1C2=O,2%,10%,29%,14%,u,17µM*
CC1CCc2c(sc(/N=C/c3ccco3)c2C(N)=O)C1 (centres undefined),28%,u,x,u,u,5.4µM*
Nc1ccccc1SCc1ccccc1Cl,-3%,6%,x,-5%,1%,u
Cc1ccccc1OCC(=O)Nc1ccc2c(c1)n(C)c(=O)n2C,-3%,5%,0%,-5%,2%,-6%
COc1ccc2cc(C#N)c(N3CCN(C(=O)c4ccccc4C)CC3)nc2c1,-2%,-24%,-46%,-3%,13µM*,1%
COc1ccccc1NC(=O)Nc1nc(CC(=O)N2CCN(c3ccccc3)CC2)cs1,-3%,-13%,x,-13%,u,u
